Laboratory results reported in the supplement of paper PMC12494721.
Where a name gives a salt, the structure may show the parent alone.

How the values were obtained:
Details in all cases: incubation time: 27 h, anaerobic, 37 °C;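 for the amine columns active = adjusted P below 0.05 in both replicates with a change the same way and a mean fold change under 0.8 or over 1.25; inactive = the rest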
[1] = tested on: Clostridium sporogenes DSM 1664; assay: growth (OD595) fold change vs plate DMSO controls (fold change (ratio)); higher = more growth
Summary of the method: (§1)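 Absorbance at 595 nm was read after shaking the anaerobic mGAM cultures, which had grown in 96-well plates for 27 h at 37 °C. After blank subtraction and background correction against 20 µM compound solutions in water, a calibration factor of 5 gave OD values. Growth is the fold change against the median of the plate's DMSO controls. Values are the mean of 2 biological replicates, with fold changes above 1.5 set to NA.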

Escherichia coli IAI1 [2] = assay: as above
Summary of the method: as §1

[3] = tested on: Klebsiella aerogenes DSM 30053; assay: as above
Summary of the method: as §1

[4] = tested on: Ruminococcus gnavus DSM 108212; assay: as above
Summary of the method: as §1

[5] = tested on: Klebsiella aerogenes DSM 30053; assay: fold change of Histamine concentration vs plate DMSO controls (fold change (ratio)); higher = more amine produced, active = hit call of the paper (significant change in both replicates, either direction)
Summary of the method: (§2)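 Anaerobic mGAM cultures of four gut bacterial strains were grown at 37 °C for 27 h in 80 µL wells, starting at OD 0.1 before 1:1 dilution. Compounds were at 20 µM final (sweeteners 50 µM). Whole cultures were extracted with cold acetonitrile/methanol containing 0.1% formic acid and centrifuged. Amines were quantified by LC–triple-quadrupole MS (dynamic MRM) against external calibration curves and drift-corrected within batch. Each value is the fold change versus plate DMSO controls, averaged over 2 biological replicates.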

[6] = tested on: Clostridium sporogenes DSM 1664; assay: fold change of Tryptamine concentration vs plate DMSO controls (fold change (ratio)); higher = more amine produced, active = hit call of the paper (significant change in both replicates, either direction)
Summary of the method: as §2

[7] = tested on: Ruminococcus gnavus DSM 108212; assay: as above
Summary of the method: as §2

Escherichia coli IAI1 [8] = assay: fold change of Putrescine concentration vs plate DMSO controls (fold change (ratio)); higher = more amine produced, active = hit call of the paper (significant change in both replicates, either direction)
Summary of the method: as §2

[9] = tested on: Klebsiella aerogenes DSM 30053; assay: as above
Summary of the method: as §2

Escherichia coli IAI1 [10] = assay: fold change of Cadaverine concentration vs plate DMSO controls (fold change (ratio)); higher = more amine produced, active = hit call of the paper (significant change in both replicates, either direction)
Summary of the method: as §2

[11] = tested on: Klebsiella aerogenes DSM 30053; assay: as above
Summary of the method: as §2

[12] = tested on: Ruminococcus gnavus DSM 108212; assay: fold change of 2-Phenylethylamine concentration vs plate DMSO controls (fold change (ratio)); higher = more amine produced, active = hit call of the paper (significant change in both replicates, either direction)
Summary of the method: as §2

Row | SMILES | growth [1] | growth (Escherichia coli IAI1 [2]) | growth [3] | growth [4] | fold change of Histamine concentration [5] | fold change of Tryptamine concentration [6] | fold change of Tryptamine concentration [7] | fold change of Putrescine concentration (Escherichia coli IAI1 [8]) | fold change of Putrescine concentration [9] | fold change of Cadaverine concentration (Escherichia coli IAI1 [10]) | fold change of Cadaverine concentration [11] | fold change of 2-Phenylethylamine concentration [12]
1 | C[C@H]1[C@H](OC(=O)CCC(=O)O)O[C@@H]2O[C@@]3(C)CC[C@H]4[C@H](C)CC[C@@H]1[C@@]24OO3 [Artesunate] (20 µM) | 1.08 | 1.01 | 1.03 | 0.931 | 1.04 (inactive) | 1.05 (inactive) | 0.879 (inactive) | 0.992 (inactive) | 1.01 (inactive) | 0.99 (inactive) | 0.982 (inactive) | 0.834 (inactive)
2 | Cc1cc(NC(=O)C2=C(O)c3ccccc3S(=O)(=O)N2C)no1 [Isoxicam] (20 µM) | 1.11 | 1.05 | 0.997 | 1.02 | 0.996 (inactive) | 1.02 (inactive) | 1.02 (inactive) | 1.03 (inactive) | 1.01 (inactive) | 0.969 (inactive) | 0.994 (inactive) | 0.947 (inactive)
3 | NS(=O)(=O)c1cc(Cl)c(Cl)c(S(N)(=O)=O)c1 [Dichlorphenamide] (20 µM) | 0.963 | 0.998 | 1.2 | 0.536 | 0.902 (inactive) | 0.966 (inactive) | 0.572 (inactive) | 1.06 (inactive) | 1.01 (inactive) | 0.995 (inactive) | 1.03 (inactive) | 0.54 (inactive)
4 | CC1=C(C(=O)O)N2C(=O)[C@@H](NC(=O)[C@H](N)c3ccc(O)cc3)[C@H]2SC1 [Cefadroxil] (20 µM) | 0.898 | 1.03 | 1 | 1.08 | 1.08 (inactive) | 0.974 (inactive) | 1 (inactive) | 1.03 (inactive) | 1.01 (inactive) | 1.02 (inactive) | 0.996 (inactive) | 1.03 (inactive)
5 | Cc1cc(-n2c(=O)[nH]c(=O)n(C)c2=O)ccc1Oc1ccc(SC(F)(F)F)cc1 [Toltrazuril] (20 µM) | 1.1 | 0.997 | 1.05 | 1.09 | 0.976 (inactive) | 0.941 (inactive) | 0.792 (inactive) | 1.01 (inactive) | 1 (inactive) | 1.08 (inactive) | 1.01 (inactive) | 0.81 (inactive)
6 | Cc1ncc([N+](=O)[O-])n1C [Dimetridazole] (20 µM) | 0.0144 | 1.02 | 0.995 | 0.811 | 0.868 (inactive) | 0.0153 (active) | 0.218 (active) | 1.05 (inactive) | 1.01 (inactive) | 1.07 (inactive) | 1.01 (inactive) | 0.218 (active)
7 | CC(C[N+](C)(C)C)OC(N)=O (stereo not given) [Bethanechol chloride] (20 µM) | 0.85 | 0.962 | 0.937 | 0.707 | 0.98 (inactive) | 1.01 (inactive) | 1.01 (inactive) | 1.03 (inactive) | 1.01 (inactive) | 1 (inactive) | 1 (inactive) | 1.01 (inactive)
8 | O=C(N[C@H](CO)[C@H](O)c1ccc([N+](=O)[O-])cc1)C(Cl)Cl [Chloramphenicol] (20 µM) | 1.25 | 0.0503 | 0.0799 | 1.08 | 0.0535 (active) | 0.64 (inactive) | 0.168 (active) | 0.245 (active) | 0.512 (active) | 0.0844 (active) | 0.383 (active) | 0.182 (active)
9 | CN1C(=O)CC(c2ccccc2)C1=O (stereo not given) [Phensuximide] (20 µM) | 0.976 | 1.28 | 0.996 | 1.05 | 1.04 (inactive) | 1.03 (inactive) | 1.03 (inactive) | 1.21 (inactive) | 1.01 (inactive) | 1.01 (inactive) | 0.989 (inactive) | 1.02 (inactive)
10 | CC1(C)O[C@@H]2C[C@H]3[C@@H]4CCC5=CC(=O)CC[C@]5(C)[C@@]4(F)[C@@H](O)C[C@]3(C)[C@]2(C(=O)CCl)O1 [Halcinonide] (20 µM) | 1.17 | 1.01 | 1.05 | 1.07 | 0.941 (inactive) | 0.989 (inactive) | 0.963 (inactive) | 0.988 (inactive) | 0.994 (inactive) | 1.02 (inactive) | 1.01 (inactive) | 0.978 (inactive)
11 | Cc1ccsc1C(=CCCN1CCC[C@@H](C(=O)O)C1)c1sccc1C [Tiagabine hydrochloride] (20 µM) | 1.03 | 0.984 | 1.05 | 1.01 | 0.968 (inactive) | 0.999 (inactive) | 0.971 (inactive) | 1.03 (inactive) | 1.02 (inactive) | 1.01 (inactive) | 1.01 (inactive) | 0.927 (inactive)
12 | CN(C)CCOC(C)(c1ccccc1)c1ccccn1 (stereo not given) [Doxylamine succinate] (20 µM) | 1.13 | 0.972 | 1.01 | 1.05 | 1.01 (inactive) | 0.943 (inactive) | 0.988 (inactive) | 1.01 (inactive) | 1.01 (inactive) | 0.924 (inactive) | 1 (inactive) | 0.891 (inactive)
13 | CCN(CC)CC(=O)Nc1c(C)cccc1C [Lidocaine hydrochloride] (20 µM) | 0.845 | 0.973 | 0.979 | 0.66 | 1.08 (inactive) | 1.01 (inactive) | 1.01 (inactive) | 0.95 (inactive) | 1.01 (inactive) | 0.975 (inactive) | 0.988 (inactive) | 1.05 (inactive)
14 | COCCCOc1cc(C[C@@H](C[C@H](N)[C@@H](O)C[C@H](C(=O)NCC(C)(C)C(N)=O)C(C)C)C(C)C)ccc1OC [Aliskiren hemifumarate] (20 µM) | 1.02 | 0.992 | 1 | 0.808 | 1.06 (inactive) | 1 (inactive) | 1.04 (inactive) | 1 (inactive) | 1.02 (inactive) | 1 (inactive) | 0.987 (inactive) | 1.05 (inactive)
15 | CCc1oc2ccccc2c1C(=O)c1cc(I)c(O)c(I)c1 [Benziodarone] (20 µM) | 0.283 | 0.975 | 1.01 | 0.707 | 1.03 (inactive) | 0.0565 (active) | 0.468 (active) | 1.03 (inactive) | 1.01 (inactive) | 1.05 (inactive) | 1.01 (inactive) | 0.489 (inactive)
16 | CCCCC[C@H](O)/C=C/[C@H]1[C@H](O)CC(=O)[C@@H]1CCCCCCC(=O)O [Alprostadil] (20 µM) | 1.02 | 0.977 | 1.01 | 1.01 | 1.08 (inactive) | 0.957 (inactive) | 0.987 (inactive) | 1.05 (inactive) | 1.01 (inactive) | 1.01 (inactive) | 0.997 (inactive) | 0.985 (inactive)
17 | CCN(CCCc1ccccc1)CCCc1ccccc1 [Alverine citrate salt] (20 µM) | 0.998 | 1.01 | 1.11 | 0.708 | 0.972 (inactive) | 1.03 (inactive) | 0.74 (active) | 0.895 (inactive) | 1.02 (inactive) | 1.29 (active) | 1.02 (inactive) | 0.782 (inactive)
18 | C/C(=C(\CCOP(=O)(O)O)SC(=O)c1ccccc1)N(C=O)Cc1cnc(C)nc1N [Benfotiamine] (20 µM) | 0.989 | 0.98 | 1.03 | 1.05 | 0.984 (inactive) | 1.01 (inactive) | 0.96 (inactive) | 0.942 (inactive) | 1 (inactive) | 1.04 (inactive) | 1 (inactive) | 0.959 (inactive)
19 | CO/N=C(\C(=O)N[C@@H]1C(=O)N2C(C(=O)[O-])=C(C[n+]3ccn4ncccc43)CS[C@H]12)c1nsc(N)n1 [Cefozopran hydrochloride] (20 µM) | 0 | 0.102 | 0.153 | 0.0221 | 1.35 (active) | 0.0264 (active) | 0.0903 (active) | 2.2 (active) | 0.898 (inactive) | 2 (active) | 1.05 (inactive) | 0.0687 (active)
20 | OC[C@H](O)C(O)[C@@H](O)CO [L-Arabinitol] (50 µM) | 1.11 | 0.995 | 0.979 | 0.985 | 1 (inactive) | 0.956 (inactive) | 0.939 (inactive) | 1.06 (inactive) | 1.02 (inactive) | 0.981 (inactive) | 0.984 (inactive) | 0.908 (inactive)
21 | CN(C)CCCC1(c2ccc(F)cc2)OCc2cc(C#N)ccc21 (stereo not given) [Citalopram hydrobromide] (20 µM) | 0.923 | 0.992 | 0.994 | 1.08 | 0.919 (inactive) | 0.955 (inactive) | 0.845 (inactive) | 0.927 (inactive) | 1 (inactive) | 0.991 (inactive) | 1.01 (inactive) | 0.788 (inactive)
22 | O=C(Oc1ccccc1)n1c(C(F)(F)F)nc2cc(Cl)c(Cl)cc21 (20 µM) | 0.822 | 0.604 | 0.714 | 0.827 | 1.39 (active) | 1.11 (inactive) | 0.875 (inactive) | 1.38 (active) | 0.931 (inactive) | 1.59 (active) | 0.926 (inactive) | 0.917 (inactive)
23 | CCC(=O)c1c(O)cc(O)cc1O [Flopropione] (20 µM) | 0.955 | 1.01 | 0.997 | 0.986 | 1.01 (inactive) | 1 (inactive) | 0.927 (inactive) | 1 (inactive) | 1.01 (inactive) | 1 (inactive) | 1 (inactive) | 0.896 (inactive)
24 | Nc1nc(N)nc(-c2cc(Cl)ccc2Cl)n1 [Irsogladine maleate] (20 µM) | 1.07 | 1.02 | 0.961 | 1.02 | 0.989 (inactive) | 0.978 (inactive) | 0.959 (inactive) | 1.04 (inactive) | 0.998 (inactive) | 1.06 (inactive) | 0.997 (inactive) | 0.921 (inactive)
25 | CC(C)(C)C(=O)C(Oc1ccc(Cl)cc1)n1ccnc1 (stereo not given) [Climbazole] (20 µM) | 1.22 | 1.05 | 1.07 | 0.922 | 0.96 (inactive) | 1.04 (inactive) | 0.979 (inactive) | 1.04 (inactive) | 1.02 (inactive) | 0.968 (inactive) | 1.01 (inactive) | 1.03 (inactive)
